Reference: PubChem BioAssay (Tox21)
“And” between values parts separate entries of the source, which are not always exact repeats. Equal entries are not always repeated. Results filed as inconclusive are left out. A call without a number means that no potency is given here. The source holds several records for some structures; these can differ, active in one and inactive in another. The source made the active and inactive calls. Calls follow the shape of the dose curve; as a rule, active = well fitted curve in the direction sought with a large enough effect in the repeat runs; inconclusive = weak or mixed curves; inactive = no such curve, though single readings can be large; an effect the other way counts as inactive or inconclusive.

How the values were obtained:
[1] = A CellTox Green Cytotoxicity Assay to monitor cytotoxicity in HEK293 cells - 32 hour (AID 1224881); also: nearly all actives have a fitted effect of over 40% in size
Method in brief: (§1)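 Fluorescence intensity, read at 0, 8, 16, 24, 32 and 40 h of compound treatment, reflected dye binding to DNA of dead HEK293 cells; compounds (23 nL, DMSO) were added 5 h after plating cells with reagent.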

[2] = A CellTox Green Cytotoxicity Assay to monitor cytotoxicity in HepG2 cells - 0 hour (AID 1224882); also: nearly all actives have a fitted effect of over 35% in size
Method in brief: (§2)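 Using 1536-well format, dye-containing HepG2 suspension was seeded, allowed 5 h at 37 C/5% CO2, dosed by pintool with compounds, positive and negative controls, and imaged for fluorescence across 40 h.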

[3] = A CellTox Green Cytotoxicity Assay to monitor cytotoxicity in HepG2 cells - 32 hour (AID 1224883); also: nearly all actives have a fitted effect of over 50% in size
Method in brief: as §2

[4] = A CellTox Green Cytotoxicity Assay to monitor cytotoxicity in HEK293 cells - 8 hour (AID 1224884); also: nearly all actives have a fitted effect of over 35% in size
Method in brief: as §1

[5] = qHTS RealTime-Glo MT Cell Viability Assay in HepG2 cells - 16 hour (AID 1224885); also: nearly all actives have a fitted effect of over 50% in size
Method in brief: (§3)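 Tox21 10K library screened in qHTS format on HepG2 cells carrying RealTime-Glo reagents. Compounds were added after a 5 h preincubation, and the luminescent signal from continuous culture was measured repeatedly during 40 h treatment.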

[6] = qHTS RealTime-Glo MT Cell Viability Assay in HEK293 cells - 24 hour (AID 1224886); also: nearly all actives have a fitted effect of over 50% in size
Method in brief: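 Luminescence generated by NanoLuc from substrate produced by living HEK293 cells served as the viability signal. Each value reflects the reading at its stated time point during continuous 40 h compound exposure at 37 C.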

[7] = qHTS RealTime-Glo MT Cell Viability Assay in HEK293 cells - 8 hour (AID 1224887); also: nearly all actives have a fitted effect of over 50% in size
Method in brief: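 Viable HEK293 cells reduce a cell-permeant prosubstrate; the product diffuses out and is consumed by NanoLuc in the medium to give light. Compounds went in after a 5 h incubation and plates were read over the treatment course.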

[8] = A CellTox Green Cytotoxicity Assay to monitor cytotoxicity in HEK293 cells - 16 hour (AID 1224888); also: nearly all actives have a fitted effect of over 35% in size
Method in brief: as §1

[9] = qHTS RealTime-Glo MT Cell Viability Assay in HepG2 cells - 0 hour (AID 1224889); also: nearly all actives have a fitted effect of over 50% in size
Method in brief: as §3

[10] = A CellTox Green Cytotoxicity Assay to monitor cytotoxicity in HepG2 cells - 8 hour (AID 1224890); also: nearly all actives have a fitted effect of over 45% in size
Method in brief: as §2
Potency is read from the fitted curve at half-maximal effect.

| SMILES | Potency [1] | Potency [2] | Potency [3] | Potency [4] | Potency [5] | Potency [6] | Potency [7] | Potency [8] | Potency [9] | Potency [10] |
| --- | --- | --- | --- | --- | --- | --- | --- | --- | --- | --- |
| O=CCc1ccccc1 | inactive | inactive | inactive | inactive | inactive | inactive | inactive | inactive | inactive | inactive |
| Nc1ccc(Nc2ccccc2)cc1 | inactive | inactive | inactive | inactive | inactive | 48.5 µM (active) | 21.6 µM (active) and 21.9 µM (active) | inactive | inactive | inactive |
| COc1ccc(C(=O)CC(=O)c2ccc(C(C)(C)C)cc2)cc1 | inactive | inactive and 75.6 nM (active) | inactive and 67.4 nM (active) | inactive | inactive | 29.6 µM (active) and inactive |  | inactive | inactive | inactive and 75.6 nM (active) |
| NNc1ccc(C(=O)O)cc1 | inactive | inactive | inactive | inactive | inactive | inactive | inactive | inactive | inactive | inactive |
| O=C1OC2(c3cc(Br)c(O)c(Br)c3Oc3c2cc(Br)c(O)c3Br)c2c(Cl)c(Cl)c(Cl)c(Cl)c21 | 4.91 µM (active) and 26.5 µM (active) | 39 µM (active) and 26.5 µM (active) | 3.1 µM (active) and 23.6 µM (active) | 3.9 µM (active) and 23.6 µM (active) | inactive | inactive | inactive | 2.76 µM (active) and 23.6 µM (active) | 55 µM (active) | 3.47 µM (active) and 16.7 µM (active) |
| CCCCC(CC)COCC1CO1 (stereo not given) | inactive | inactive | inactive | inactive | inactive | inactive | inactive | inactive | inactive | inactive |
| Cc1[nH]c(=O)c(C#N)cc1-c1ccncc1 | inactive | inactive | inactive | inactive | inactive | inactive | inactive | inactive | inactive | inactive |
| c1cc(-c2ccncc2)ccn1 | inactive | inactive | inactive | inactive |  | inactive | inactive | inactive | inactive |  |
| CN(C)c1nc(N(C)C)nc(N(C)C)n1 | inactive | inactive | inactive | inactive | inactive | inactive | inactive | inactive | inactive | inactive |
| Nc1ccccc1N | 50.1 µM (active) | 50.1 µM (active) and inactive | 50.1 µM (active) | 50.1 µM (active) | inactive | inactive |  | 50.1 µM (active) | inactive | 56.2 µM (active) |
| c1cc(N(CC2CO2)CC2CO2)ccc1OCC1CO1 (stereo not given) | inactive | inactive | inactive | inactive | inactive |  | inactive | inactive | inactive | inactive |
| CCC(C)(O)CCCC(C)C (stereo not given) | inactive | inactive | inactive | inactive | inactive | inactive | inactive | inactive | inactive | inactive |
| CNCCCC12CCC(c3ccccc31)c1ccccc12 | 49 µM (active) | inactive | 34.7 µM (active) and 23.9 µM (active) | inactive | 49 µM (active) | 49 µM (active) | inactive |  |  | inactive |
| CCC(C)c1ccccc1O (stereo not given) | 38.6 µM (active) | inactive | 48.6 µM (active) | inactive | inactive | inactive | inactive |  | inactive |  |
| CC(C)CC(C)(O)C#CC(C)(O)CC(C)C (stereo not given) | inactive | inactive | inactive | inactive | inactive | inactive | inactive | inactive | inactive | inactive |
| CC(C)(C)NC(=O)[C@H]1CC[C@H]2[C@@H]3CC[C@H]4NC(=O)C=C[C@]4(C)[C@H]3CC[C@]12C | inactive | inactive | inactive | inactive |  | inactive | inactive | inactive | inactive |  |
| Cc1c(C(N)=O)cc([N+](=O)[O-])cc1[N+](=O)[O-] | inactive | inactive | inactive | inactive | inactive | inactive | inactive | inactive | inactive | inactive |
| O=P(O)(O)O | inactive | inactive | inactive | inactive |  | inactive | inactive | inactive | inactive |  |
| O=C1c2cccc(O)c2C(=O)c2c(O)cccc21 | inactive | inactive | inactive | inactive | inactive |  |  | inactive | inactive | inactive |
| CN(C)CCN(Cc1cccs1)c1ccccn1 | inactive | inactive | inactive | inactive | inactive | inactive | inactive | inactive | inactive | inactive |
| O=C=Nc1ccc(Cc2ccc(N=C=O)cc2)cc1 | inactive | inactive | inactive | inactive |  | inactive | inactive | inactive | inactive |  |
| S=C(NC1CCCCC1)NC1CCCCC1 | inactive | inactive | inactive | inactive | inactive | 17 µM (active) and 21.9 µM (active) |  | inactive | inactive | inactive |
| O=c1oc(=O)c2cc3c(=O)oc(=O)c3cc12 | inactive | inactive | inactive | inactive | inactive | inactive | inactive | inactive | inactive | inactive |
| CC(CCC(=O)O)(c1ccc(O)cc1)c1ccc(O)cc1 | inactive | inactive | inactive | inactive | inactive | inactive | inactive | inactive | inactive | inactive |

| SMILES | Potency [1] | Potency [2] | Potency [3] | Potency [4] | Potency [5] | Potency [6] | Potency [7] | Potency [8] | Potency [9] | Potency [10] |
| --- | --- | --- | --- | --- | --- | --- | --- | --- | --- | --- |
| OC[C@H]1O[C@@H]2O[C@H]3[C@H](O)[C@@H](O)[C@@H](O[C@H]4[C@H](O)[C@@H](O)[C@@H](O[C@H]5[C@H](O)[C@@H](O)[C@@H](O[C@H]6[C@H](O)[C@@H](O)[C@@H](O[C@H]7[C@H](O)[C@@H](O)[C@@H](O[C@H]8[C@H](O)[C@@H](O)[C@@H](O[C@H]1[C@H](O)[C@H]2O)O[C@@H]8CO)O[C@@H]7CO)O[C@@H]6CO)O[C@@H]5CO)O[C@@H]4CO)O[C@@H]3CO | inactive | inactive | inactive | inactive | inactive | inactive | inactive | inactive | inactive | inactive |
| CC(C)OC(=O)C(C)(C)Oc1ccc(C(=O)c2ccc(Cl)cc2)cc1 | inactive | inactive | inactive | inactive | inactive | 19.5 µM (active) and 10.7 µM (active) | 24.5 µM (active) and 16.9 µM (active) | inactive | inactive | inactive |
| O=C(Nc1ccc(Cl)cc1)Nc1ccc(Cl)c(Cl)c1 | inactive | inactive | inactive | inactive | inactive |  | inactive | inactive | inactive | inactive |
| Cn1cnc([N+](=O)[O-])c1Sc1ncnc2nc[nH]c12 | 30.7 µM (active) and inactive | inactive | 54.5 µM (active) and inactive | inactive | inactive |  | inactive | inactive | inactive | inactive |
| CC(C)Oc1ccc2c(=O)c(-c3ccccc3)coc2c1 | inactive | inactive | inactive | inactive | inactive | 12 µM (active) |  | inactive | inactive |  |
| CC(=O)Oc1ccccc1C(=O)Nc1ncc([N+](=O)[O-])s1 | inactive | inactive | inactive | inactive | inactive |  | inactive | inactive | inactive |  |
| Cc1ccc(C)c(O)c1C | inactive | inactive | inactive | inactive | inactive | inactive | inactive | inactive | inactive | inactive |
| Cc1ccc(C(=O)c2cc(O)c(O)c([N+](=O)[O-])c2)cc1 | inactive | inactive | inactive | inactive | inactive | inactive | inactive | inactive | inactive | inactive |
| COC(C)COC(C)COC(C)CO (stereo not given) | inactive | inactive | inactive | inactive | inactive | inactive | inactive | inactive | inactive | inactive |
| O=C(COc1ccc(Cl)cc1)N1CCN(Cc2ccc3c(c2)OCO3)CC1 | inactive | inactive | inactive | inactive |  | 38.9 µM (active) | 38.9 µM (active) and inactive | inactive | inactive | inactive |
| CC(=O)O[C@]1(C(C)=O)CC[C@H]2[C@@H]3C=C(Cl)C4=CC(=O)[C@@H]5C[C@@H]5[C@]4(C)[C@H]3CC[C@@]21C | inactive | inactive | inactive | inactive |  | 21.9 µM (active) | inactive | inactive | inactive | inactive |
| CN1C(C(=O)Nc2ccccn2)=C(O)c2ccccc2S1(=O)=O | inactive | inactive | inactive | inactive |  | inactive | inactive | inactive | inactive | inactive |
| COc1c(Cl)c(Cl)c(Cl)c(Cl)c1Cl | inactive | inactive | inactive | inactive |  | inactive | inactive | inactive | inactive | inactive |
| C=CC(C)(CCC=C(C)C)OC(C)=O (stereo not given) | inactive | inactive | inactive | inactive |  | inactive | inactive | inactive | inactive | inactive |
| CCC(C)OC(=O)c1ccc(O)cc1 (stereo not given) | inactive | inactive |  | inactive | inactive |  | inactive | inactive | inactive |  |
| CC(C)=CCC/C(C)=C\CO | inactive | inactive | inactive | inactive |  | inactive | inactive | inactive | inactive | inactive |
| c1ccc2cc(Nc3ccc(Nc4ccc5ccccc5c4)cc3)ccc2c1 | inactive | inactive | inactive | inactive |  | inactive | inactive | inactive | inactive |  |
| Oc1ccc(O)cc1 | inactive | inactive | inactive | inactive |  |  | inactive | inactive | inactive | inactive |
| CCCCNS(=O)(=O)c1ccccc1 | inactive | inactive | inactive | inactive |  | inactive and 6.16 µM (active) | inactive | inactive | inactive | inactive |
| COc1ccccc1/C=C/C=O | inactive | inactive | inactive | inactive |  |  | inactive | inactive | inactive | inactive |
| Nc1ncnc2nc[nH]c12 | inactive | inactive | inactive | inactive |  | inactive | inactive | inactive | inactive |  |
| C[C@]12CCC(=O)C=C1CC[C@@H]1[C@@H]2C(=O)C[C@@]2(C)[C@H]1CC[C@]2(O)C(=O)CO | inactive | inactive | inactive | inactive |  | inactive | inactive | inactive | 5.49 µM (active) | inactive |
| COc1ccc(OC)c(C(O)CNC(=O)CN)c1 (stereo not given) | inactive | inactive | inactive | inactive |  | inactive | inactive | inactive | inactive |  |
